Data published in PubChem BioAssay (Tox21).
A number with no mark means an inactive call. The source made the active and inactive calls. The call rests on the fitted dose curve; in most records, active means well fitted curve in the direction sought with a large enough effect in the repeat runs; inconclusive means weak or mixed curves; inactive means flat fitted curve, though single readings scatter.

Assay: qHTS assay to test for compound auto fluorescence at 535 nm (green) in HEK293 cells (AID 720680)
Conditions: green autofluorescence 485/535 nm; series mostly up to 91.3 µM; fluorescence, % of fluorescein: at the top concentration
From the text: U.S. Tox21 Program National Center for Advancing Translational Sciences [NCATS] NIH Chemical Genomics Center [NCGC] U.S. Environmental Protection Agency [EPA] National Institutes of Environmental Health Sciences [NIEHS] National Toxicology Program [NTP] U.S. Food and Drug Administration [FDA] Tox21 Assay Overview: Compound auto fluorescence often interferes with screening of the compound library against various biological targets and signaling pathways. Some of these compounds may have fluorophoric properties. Such properties may interfere with the assay outputs resulting in false positives and/or negatives. To decrease such complications and ensure the compound activities are relevant in terms of biological response, the Tox21 10K compound library was screened for auto fluorescence. From the fluorophores used as reporter signals in our screening assays, the auto fluorescence equivalencies of compounds against three fluorophores have been evaluated: Triamterene, Fluorescein and Rose Bengal sodium for blue, green and red fluorescence, respectively. The fluorescence intensities were measured using Excitation/Emission wavelengths at 405/460nm, 485/535nm and 540/590nm for blue, green and red labels, respectively. This assay includes the green fluorescence data.
Tox21 Assay Protocol Summary: 2,000 HEK293 cells in 5 uL of culture medium containing 10% dialyzed FBS per well were dispensed into black wall/clear bottom 1536-well plates using a Multidrop Combi Dispenser (Thermo Scientific). The assay plates were incubated for 4-5 hr at 37C to allow cell attachment to the well bottom, followed by the transfer of 23 nL compound or DMSO vehicle by a pintool work station (Kalypsys, San Diego, CA). After the assay plates were incubated overnight at 37C and 5% CO2, fluorescence intensities in the assay plates were measured by an Envision (PerkinElmer, Shelton, CT) plate reader using three labels for measuring blue, green and red fluorescence at […] 460, 535 and 590nm respectively.
On the % scale 0 is the no-effect control and ±100 the full control effect.

Compound | fluorescence, % of fluorescein | outcome
C=CC(=O)NC(C)(C)C | -0.009% | –
O=c1[nH]nc(-c2ccc([N+](=O)[O-])o2)o1 | -0.12% | –
CC(=O)c1ccc(Cl)c(Cl)c1Cl | -0.0553% | –
CCCCCCCCNC | -0.151% | –
O=C(O)c1cc(C(=O)O)c(C(=O)O)cc1C(=O)O | -0.0646% | –
Nc1ccc(F)cc1F | -0.239% [at 95.7 µM] | –
CC(=O)Nc1ccn(C2COC(COC(=O)c3ccccc3)O2)c(=O)n1 (stereo not given) | -0.0333% [at 46 µM] | –
O=C1c2ccccc2C(=O)c2c1ccc(O)c2O | -0.0691% [at 46 µM] | –
CCOCCn1c(N2CCCN(C)CC2)nc2ccccc21 | 0.0343% [at 46 µM] | –
COc1ccc(/C=C/c2cc(OC)cc(=O)o2)cc1 | -0.0491% [at 46 µM] | –
CC(C(=O)O)c1ccc(/C=C2\CCCCC2=O)cc1 (stereo not given) | 0.0303% [at 46 µM] | –
O=C1CCCN1CCO | 0.215% | –
COc1cccc([C@H](O)C2CCN(CCc3ccc(F)cc3)CC2)c1OC | -0.0168% | –
O=C(Nc1ccc2c(c1)Cc1ccccc1-2)C(F)(F)F | -0.0218% | –
NC(=O)c1cc[n+](CC2=C(C(=O)[O-])N3C(=O)[C@@H](NC(=O)Cc4cccs4)[C@H]3SC2)cc1 | 0.0094% [at 18.6 µM] | –
O=[N+]([O-])c1ccc(Cl)cc1Cl | 0.0953% | –
CCCCCCC/C=C/C=O | -0.0212% | –
CCc1c(C)[nH]c2c1C(=O)C(CN1CCOCC1)CC2 (stereo not given) | 0.152% [at 18.6 µM] | –
CC1=CC(=C(c2ccc(N)cc2)c2ccc(N)cc2)C=CC1=N | – | inactive
OCCOc1cccc(OCCO)c1 | -0.0451% | –

Compound | fluorescence, % of fluorescein | outcome
COC(=O)c1cc(Cl)ccc1[N+](=O)[O-] | 0.0433% | –
Clc1cccc(C(c2ccc3nc[nH]c3c2)n2ccnc2)c1 (stereo not given) | 0.0107% [at 46 µM] | –
CC(=O)c1cccnc1 | -0.0745% | –
COC=O | -0.112% [at 9.17 µM] | –
CC(=O)Nc1ccccc1O | -0.165% | –
O=C(OCCOCCOCCOC(=O)c1ccccc1)c1ccccc1 | 0.0541% | –
CC(C)CC(C)(C)C | 0.0074% [at 95.7 µM] | –
C=CCCC | -0.114% [at 95.7 µM] | –
CCCCCCCCS | 0.0567% [at 95.7 µM] | –
CCCCCCCCCCCCCCCCN | 0.0283% [at 46 µM] | –
COC(=O)/C=C/C(C)=C\C=C\C(C)=C\C=C\C=C(C)\C=C\C=C(C)\C=C\C(=O)O | 0.019% | –
Clc1ccccc1-c1nc(-c2ccncc2)no1 | 0.0355% [at 46 µM] | –
CCCC1CCOC(C)S1 (stereo not given) | 0.098% | –
Nc1ccc(-c2ccc(F)cc2)cc1 | -0.224% | –
CC(C)(Cc1c[nH]c2ccccc12)NCC(O)COc1ccccc1C#N (stereo not given) | 0.102% [at 46 µM] | –
CCOc1ccccc1O | -0.0098% | –
CC(C)C[C@H](NC(=O)[C@H](Cc1ccccc1)NC(=O)c1cnccn1)B(O)O | – | inactive
CCC1=C(C)CN(C(=O)NCCc2ccc(S(=O)(=O)NC(=O)NC3CCC(C)CC3)cc2)C1=O (stereo not given) | 0.016% [at 46 µM] | –
C=C[Si]1(C)O[Si](C)(C=C)O[Si](C)(C=C)O[Si](C)(C=C)O1 (stereo not given) | -0.0425% | –
Cc1ccc2ccccc2c1[N+](=O)[O-] | -0.0234% | –
